# Test results published in PubChem BioAssay AID2088 (The Scripps Research Institute Molecular Screening Center, 2009).
# Test: G2/M cell cycle arrest in HeLa, late-stage follow-up, mechanism study for Wee1 degradation inhibitor project, FACS (AID 2088)
# Conditions: HeLa Wee1-luciferase degradation, luminescence, G2/M arrest assay, compound-treated cells, stronger effect = higher value, concentration not given here
smiles,measurement,value
Cc1ccnc(NC(=O)CCCOc2cc(=O)n(C)c3ccccc23)c1,G2/M cells,30.5%
